Experimental data published in PubChem BioAssay (NCI).
Compounds without any hit were thinned out: in the full panel of roughly 79,000, 15% have a hit. Activity calls are given as the source filed them. No stated cut-off is given here; in the data, active means growth inhibition above about 70%; inactive means the rest.

Columns and labels:
[1] = NCI Yeast Anticancer Drug Screen. Data for the wt1 strain (AID 149);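 further: 0% = growth of vehicle-treated wt1 cultures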; conditions: S. cerevisiae wt1 strain (SPY 50644) growth inhibition, active compounds read high
Summary of the method: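 Growth inhibition read against vehicle controls after compound exposure of the wt1 yeast strain.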

[2] = NCI Yeast Anticancer Drug Screen. Data for the rad50EPP+ strain (AID 151);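 further: 0% = growth of vehicle-treated control cultures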; conditions: S. cerevisiae rad50 mutant strain, active compounds read high
Summary of the method: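 Genetically defined yeast (rad50EPP+, DNA damage repair alteration) is grown with compound, and inhibition of growth is expressed relative to vehicle-treated controls.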

[3] = NCI Yeast Anticancer Drug Screen. Data for the mgt1 strain (AID 153); conditions: S. cerevisiae mgt1 mutant growth inhibition, active compounds read high
Summary of the method: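 In the mgt1 strain, test compounds were added and growth inhibition was determined relative to vehicle-treated controls.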

[4] = NCI Yeast Anticancer Drug Screen. Data for the rad50 strain (AID 155);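 further: 0% = growth of vehicle-only cultures of the same strain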; conditions: S. cerevisiae rad50 strain growth inhibition, active compounds read high
Summary of the method: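 Readout: growth inhibition relative to vehicle-treated cultures. Compound exposure was carried out in a genetically defined yeast strain deficient in DNA damage repair.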

[5] = NCI Yeast Anticancer Drug Screen. Data for the mec2-1 strain (AID 157); conditions: S. cerevisiae mec2-1 strain, active compounds read high
Summary of the method: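 Each compound was tested on mec2-1 yeast, a strain altered in DNA damage repair or cell cycle control. Growth inhibition is reported relative to vehicle.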

[6] = NCI Yeast Anticancer Drug Screen. Data for the rad14 strain (AID 159);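 further: 0% = growth of vehicle-treated control cultures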; conditions: S. cerevisiae rad14 strain growth inhibition, active compounds read high
Summary of the method: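 Growth inhibition vs vehicle controls; genetically altered yeast strain (DNA damage repair defect) treated with test compounds.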

[7] = NCI Yeast Anticancer Drug Screen. Data for the sgs1 mgt1 strain (AID 161);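 further: 0% = growth of cultures given vehicle only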; conditions: S. cerevisiae sgs1 mgt1 strain, active compounds read high
Summary of the method: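 Test agents were incubated with a DNA-repair-mutant yeast strain. Growth was then read and compared against vehicle-treated controls.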

[8] = NCI Yeast Anticancer Drug Screen. Data for the CLN2oe strain (AID 163);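 further: 0% = growth of vehicle-only control cultures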; conditions: S. cerevisiae CLN2oe strain, active compounds read high
Summary of the method: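 First, the altered yeast strain was treated with each compound; second, its growth was measured; finally, inhibition was derived by comparison with vehicle controls.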

[9] = NCI Yeast Anticancer Drug Screen. Data for the cln2 rad14 strain (AID 165);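 further: 0% = growth equal to vehicle treated cultures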; conditions: S. cerevisiae cln2 rad14 strain, active compounds read high
Summary of the method: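 Test compounds were added to cln2 rad14 yeast cultures; inhibition of growth was then determined by comparison with vehicle treatment.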

[10] = NCI Yeast Anticancer Drug Screen. Data for the bub3 strain (AID 167); conditions: S. cerevisiae bub3 mutant strain, active compounds read high
Summary of the method: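 Readout: yeast growth inhibition, expressed relative to vehicle-only wells. The test organism is a mutant strain from a panel with lesions in DNA repair or checkpoint genes.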

[11] = NCI Yeast Anticancer Drug Screen. Data for the wt2 strain (AID 169);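 further: 0% = growth of vehicle-treated yeast cultures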; conditions: S. cerevisiae wt2 strain growth inhibition, active compounds read high
Summary of the method: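 The panel's yeast strains carry defined changes in DNA repair or cell cycle genes. Each strain is grown with compound, and growth loss is scored relative to vehicle.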

[12] = NCI Yeast Anticancer Drug Screen. Data for the mlh1 strain (AID 171);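 further: 0% = growth of vehicle-treated control cultures of the same strain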; conditions: S. cerevisiae mlh1 strain growth inhibition, active compounds read high
Summary of the method: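 Inhibition values reflect reduced yeast growth in the presence of compound, referenced to vehicle controls, using a strain chosen for its alteration in DNA repair or cell cycle control.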

[13] = NCI Yeast Anticancer Drug Screen. Data for the sgs1 strain (AID 173);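 further: 0% = growth of vehicle-only control cultures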; conditions: S. cerevisiae sgs1 mutant, active compounds read high
Summary of the method: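 Vehicle-treated cultures served as reference for growth inhibition of a yeast strain altered in DNA damage repair or cell cycle control after compound exposure.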

[14] = NCI Yeast Anticancer Drug Screen. Data for the rad18 strain (AID 177); conditions: S. cerevisiae rad18 mutant growth inhibition, active compounds read high
Summary of the method: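 Steps: expose repair-mutant yeast to compound; measure growth; express as inhibition relative to vehicle control.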

[15] = NCI Yeast Anticancer Drug Screen. Data for the mlh1 rad18 strain (AID 175); conditions: S. cerevisiae mlh1 rad18 strain growth inhibition, active compounds read high
Summary of the method: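 Inhibition values reflect reduced growth of mutant yeast versus vehicle-treated controls following compound exposure; the mutations affect DNA damage repair.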

[16] = at 5.0 µM (retest, dose inferred, filed as 0.5)
[17] = at 50.0 µM (retest, dose inferred, filed as 5.0)

Measured: growth inhibition

CN(C)CCNC(=Cc1ccc2ccccc2[n+]1C)NCCN(C)C
inactive: [1]; at 1.2 µM 0% | [1]; at 3.7 µM -2% | [1]; at 11.0 µM -2% | [1]; at 33.0 µM -1% | [1]; at 100.0 µM 0% | [2]; at 1.2 µM -2% | [2]; at 3.7 µM 0% | [2]; at 11.0 µM 1% | [2]; at 33.0 µM 3% | [2]; at 100.0 µM 2% | [3]; at 1.2 µM 0% | [3]; at 3.7 µM 0% | [3]; at 11.0 µM -3% | [3]; at 33.0 µM -1% | [3]; at 100.0 µM -1% | [4]; at 1.2 µM 1% | [4]; at 3.7 µM 1% | [4]; [16] -1% | [4]; at 11.0 µM 1% | [4]; at 33.0 µM 2% | [4]; [17] 2% | [4]; at 50.0 µM 24.2% | [4]; at 100.0 µM 1% | [5]; at 1.2 µM -5% | [5]; at 3.7 µM 0% | [5]; [16] 0% | [5]; at 11.0 µM 3% | [5]; at 33.0 µM 1% | [5]; [17] 2% | [5]; at 50.0 µM 19.6% | [5]; at 100.0 µM 1% | [6]; at 1.2 µM -2% | [6]; at 3.7 µM -1% | [6]; at 11.0 µM -2% | [6]; at 33.0 µM -3% | [6]; at 100.0 µM -2% | [7]; [16] -12% | [7]; [17] -13% | [7]; at 50.0 µM 19.4% | [8]; at 1.2 µM -3% | [8]; at 3.7 µM 0% | [8]; at 11.0 µM 0% | [8]; at 33.0 µM 4% | [8]; at 100.0 µM -1% | [9]; [16] 1% | [9]; [17] 8% | [9]; at 50.0 µM -2.95% | [10]; at 1.2 µM 2% | [10]; at 3.7 µM -3% | [10]; [16] -3% | [10]; at 11.0 µM 0% | [10]; at 33.0 µM -9% | [10]; [17] -2% | [10]; at 50.0 µM -4.65% | [10]; at 100.0 µM -5% | [11]; at 1.2 µM -2% | [11]; at 3.7 µM -3% | [11]; at 11.0 µM -2% | [11]; at 33.0 µM -2% | [11]; at 100.0 µM 0% | [12]; at 1.2 µM 0% | [12]; at 3.7 µM -2% | [12]; at 11.0 µM 1% | [12]; at 33.0 µM 0% | [12]; at 100.0 µM 0% | [13]; at 1.2 µM 0% | [13]; at 3.7 µM 0% | [13]; at 11.0 µM 0% | [13]; at 33.0 µM 0% | [13]; at 100.0 µM 1% | [14]; at 1.2 µM -2% | [14]; at 3.7 µM -4% | [14]; at 11.0 µM 0% | [14]; at 33.0 µM -2% | [14]; at 100.0 µM -1%

CN(N=O)C(=O)Nc1ccc(C(=O)O)cc1
inactive: [1]; at 1.2 µM -2% | [1]; at 3.7 µM -3% | [1]; at 11.0 µM -2% | [1]; at 33.0 µM -2% | [1]; at 100.0 µM 2% | [2]; at 1.2 µM -1% | [2]; at 3.7 µM 0% | [2]; at 11.0 µM 3% | [2]; at 33.0 µM 12% | [2]; at 100.0 µM 31% | [3]; at 1.2 µM 0% | [3]; at 3.7 µM 3% | [3]; at 11.0 µM 15% | [3]; at 33.0 µM 28% | [3]; at 100.0 µM 36% | [4]; at 1.2 µM 2% | [4]; at 3.7 µM 11% | [4]; [16] 12% | [4]; at 11.0 µM 19% | [4]; at 33.0 µM 44% | [4]; [17] 68% | [4]; at 50.0 µM 65.3% | [5]; at 1.2 µM -10% | [5]; at 3.7 µM 1% | [5]; [16] -8% | [5]; at 11.0 µM -6% | [5]; at 33.0 µM -7% | [5]; [17] 37% | [5]; at 50.0 µM 7.8% | [5]; at 100.0 µM 19% | [6]; at 1.2 µM -4% | [6]; at 3.7 µM 6% | [6]; at 11.0 µM -1% | [6]; at 33.0 µM 2% | [6]; at 100.0 µM 8% | [7]; [16] 43% | [7]; at 50.0 µM 62.6% | [8]; at 1.2 µM -4% | [8]; at 3.7 µM -3% | [8]; at 11.0 µM -6% | [8]; at 33.0 µM -9% | [8]; at 100.0 µM -1% | [9]; [16] -45% | [9]; [17] -4% | [9]; at 50.0 µM 2.05% | [10]; at 1.2 µM -14% | [10]; at 3.7 µM -8% | [10]; [16] -16% | [10]; at 11.0 µM -5% | [10]; at 33.0 µM -9% | [10]; [17] 6% | [10]; at 50.0 µM -14.2% | [10]; at 100.0 µM -8% | [11]; at 1.2 µM -3% | [11]; at 3.7 µM -2% | [11]; at 11.0 µM -1% | [11]; at 33.0 µM 0% | [11]; at 100.0 µM 6% | [12]; at 1.2 µM -6% | [12]; at 3.7 µM 1% | [12]; at 11.0 µM -1% | [12]; at 33.0 µM -21% | [12]; at 100.0 µM -12% | [13]; at 1.2 µM 2% | [13]; at 3.7 µM 8% | [13]; at 11.0 µM 20% | [13]; at 33.0 µM 35% | [13]; at 100.0 µM 55% | [15]; [16] 16% | [15]; [17] 51% | [15]; at 50.0 µM 32.9% | [14]; at 1.2 µM 18% | [14]; at 3.7 µM 47%
active: [4]; at 100.0 µM 77% | [7]; [17] 80% | [14]; at 11.0 µM 81% | [14]; at 33.0 µM 90% | [14]; at 100.0 µM 93%
